In ChEMBL document CHEMBL3988442, “University of Dundee, Small-Polar-MMV Screening Library” (2021):
For some assays here: Results with a measured potency or affinity are listed apart.

What was measured:
Set-up in all cases: scale not given: direction of the effect not stated beside the values
[1] = target: Protein translocase subunit SecA (Escherichia coli (strain K12)) (UniProt P10408); assay: Assay to Identify E. coli SecA ATPase Inhibitors; type: functional; settings: 30 µM
[2] = target: T1, Ubiquitin-activating enzyme e1, putative (Leishmania donovani (strain BPK282A1)) (UniProt E9BSI1); assay: Leishmania donovani Ubiquitin Activating Enzyme (LdE1); type: functional; settings: 30 µM
T1 sequence (whole entry): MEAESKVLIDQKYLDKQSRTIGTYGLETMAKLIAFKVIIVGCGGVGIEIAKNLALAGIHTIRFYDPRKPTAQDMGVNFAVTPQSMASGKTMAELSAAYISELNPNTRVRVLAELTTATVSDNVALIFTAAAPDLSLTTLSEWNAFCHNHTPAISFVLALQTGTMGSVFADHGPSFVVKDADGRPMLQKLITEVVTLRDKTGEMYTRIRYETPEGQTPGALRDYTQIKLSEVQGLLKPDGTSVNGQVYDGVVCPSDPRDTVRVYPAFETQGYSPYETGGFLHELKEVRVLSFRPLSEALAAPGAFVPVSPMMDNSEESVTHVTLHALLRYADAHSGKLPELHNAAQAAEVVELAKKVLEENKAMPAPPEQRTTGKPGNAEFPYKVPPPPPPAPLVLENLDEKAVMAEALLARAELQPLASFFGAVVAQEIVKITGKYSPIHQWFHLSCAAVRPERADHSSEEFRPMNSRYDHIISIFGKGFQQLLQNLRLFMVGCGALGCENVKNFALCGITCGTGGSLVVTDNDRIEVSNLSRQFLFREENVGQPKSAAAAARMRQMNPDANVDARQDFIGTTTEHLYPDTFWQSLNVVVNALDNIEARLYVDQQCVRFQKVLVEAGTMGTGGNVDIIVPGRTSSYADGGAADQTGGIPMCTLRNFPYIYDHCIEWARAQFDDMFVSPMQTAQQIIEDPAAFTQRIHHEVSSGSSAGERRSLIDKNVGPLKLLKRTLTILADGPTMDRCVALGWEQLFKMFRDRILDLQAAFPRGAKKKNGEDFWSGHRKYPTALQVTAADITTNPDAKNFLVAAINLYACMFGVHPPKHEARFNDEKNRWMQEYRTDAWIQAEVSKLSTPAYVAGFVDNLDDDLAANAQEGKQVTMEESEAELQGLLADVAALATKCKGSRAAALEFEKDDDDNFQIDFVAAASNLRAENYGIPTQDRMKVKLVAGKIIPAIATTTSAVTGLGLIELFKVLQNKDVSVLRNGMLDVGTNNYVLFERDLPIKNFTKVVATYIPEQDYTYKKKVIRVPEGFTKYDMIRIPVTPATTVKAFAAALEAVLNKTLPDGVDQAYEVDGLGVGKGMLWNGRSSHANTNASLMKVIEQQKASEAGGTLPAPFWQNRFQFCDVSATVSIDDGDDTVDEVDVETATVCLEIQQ

[3] = target: AMP-activated protein kinase, AMPK (Homo sapiens) (UniProt P54646+O43741+P54619+Q9UGJ0+Q9Y478+Q13131+Q9UGI9); assay: AMP-dependent Kinase enzyme assay. An in vitro enzyme assay that detects ADP turnover that is directly proportional to AMPK activity. This uses naive AMPK that is activated during the assay with MK-8722; type: functional; settings: 30 µM
[4] = target: Sialic acid-binding Ig-like lectin 9 (Homo sapiens) (UniProt Q9Y336); assay: Hs-Siglec9 ALPHAscreen SOP 20170721; settings: 10 µM
Sialic acid-binding Ig-like lectin 9 (Homo sapiens), sequence (Q9Y336 whole entry): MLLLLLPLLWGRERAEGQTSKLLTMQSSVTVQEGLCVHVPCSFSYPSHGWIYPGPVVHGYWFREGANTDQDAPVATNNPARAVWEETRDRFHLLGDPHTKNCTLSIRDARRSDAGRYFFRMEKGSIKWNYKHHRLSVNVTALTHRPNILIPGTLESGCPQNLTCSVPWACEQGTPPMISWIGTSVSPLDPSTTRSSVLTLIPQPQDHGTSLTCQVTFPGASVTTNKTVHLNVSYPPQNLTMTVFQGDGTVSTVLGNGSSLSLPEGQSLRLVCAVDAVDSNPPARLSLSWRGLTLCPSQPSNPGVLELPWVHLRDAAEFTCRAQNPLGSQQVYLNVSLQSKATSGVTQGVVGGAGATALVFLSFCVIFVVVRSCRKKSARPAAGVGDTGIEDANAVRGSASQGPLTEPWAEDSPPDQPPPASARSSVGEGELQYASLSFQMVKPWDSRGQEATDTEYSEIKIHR

[5] = test system: Trypanosoma cruzi; assay: Trypanosoma cruzi phosphomannomutase and mannose-1-phosphate guanylyltransferase assay; type: functional; settings: 10 µM
[6] = target: T2, Arginase-2, mitochondrial (Homo sapiens) (UniProt P78540); assay: in vitro enzyme assay to detect the production of urea directly proportional to the activity of Arginase II; type: functional; settings: 33.3 µM; further: in the data most compounds retested in dose-response had high values
T2 sequence (whole entry): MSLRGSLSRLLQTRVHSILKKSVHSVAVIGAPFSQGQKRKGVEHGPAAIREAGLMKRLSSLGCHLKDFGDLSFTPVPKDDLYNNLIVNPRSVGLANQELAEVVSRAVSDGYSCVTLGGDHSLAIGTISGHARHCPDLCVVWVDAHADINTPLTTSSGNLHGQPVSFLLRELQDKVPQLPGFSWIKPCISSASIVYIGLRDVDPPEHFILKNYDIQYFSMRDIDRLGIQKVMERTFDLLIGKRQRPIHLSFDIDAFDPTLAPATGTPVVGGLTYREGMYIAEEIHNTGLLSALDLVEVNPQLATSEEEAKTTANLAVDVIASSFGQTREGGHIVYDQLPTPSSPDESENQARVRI

[7] = target: T3, Proteasome subunit beta (Trypanosoma cruzi) (UniProt O96673); assay: Trypanosoma cruzi proteasome chymotrypsin-like activity (TcProtChymo) assay.; further: in the data most compounds retested in dose-response had high values; type: functional; settings: 9.37 µM
T3 sequence (whole entry): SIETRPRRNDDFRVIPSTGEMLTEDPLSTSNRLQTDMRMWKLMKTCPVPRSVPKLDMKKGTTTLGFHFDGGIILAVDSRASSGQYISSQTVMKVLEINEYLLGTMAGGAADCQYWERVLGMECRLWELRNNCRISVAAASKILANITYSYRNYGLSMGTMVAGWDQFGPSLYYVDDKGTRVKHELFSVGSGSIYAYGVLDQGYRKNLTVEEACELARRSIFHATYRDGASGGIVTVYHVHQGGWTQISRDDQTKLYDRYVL

[8] = species: Homo sapiens; assay: To identify inhibition of the IFN signalling (Jak-Stat) pathway via expression of an eGFP reporter gene under the control of an IFN-stimulated response element (ISRE) containing MxA promoter.; type: functional; settings: 30 µM
[9] = target: T4, Tyrosyl-tRNA synthetase, putative (Trypanosoma cruzi (strain CL Brener)) (UniProt Q4DSP6); assay: Trypanosoma cruzi tyrosyl tRNA synthetase (TcYRS) _High Tyrosine SOP; type: functional; settings: 30 µM; further: in the data most compounds retested in dose-response had high values
T4 sequence (whole entry): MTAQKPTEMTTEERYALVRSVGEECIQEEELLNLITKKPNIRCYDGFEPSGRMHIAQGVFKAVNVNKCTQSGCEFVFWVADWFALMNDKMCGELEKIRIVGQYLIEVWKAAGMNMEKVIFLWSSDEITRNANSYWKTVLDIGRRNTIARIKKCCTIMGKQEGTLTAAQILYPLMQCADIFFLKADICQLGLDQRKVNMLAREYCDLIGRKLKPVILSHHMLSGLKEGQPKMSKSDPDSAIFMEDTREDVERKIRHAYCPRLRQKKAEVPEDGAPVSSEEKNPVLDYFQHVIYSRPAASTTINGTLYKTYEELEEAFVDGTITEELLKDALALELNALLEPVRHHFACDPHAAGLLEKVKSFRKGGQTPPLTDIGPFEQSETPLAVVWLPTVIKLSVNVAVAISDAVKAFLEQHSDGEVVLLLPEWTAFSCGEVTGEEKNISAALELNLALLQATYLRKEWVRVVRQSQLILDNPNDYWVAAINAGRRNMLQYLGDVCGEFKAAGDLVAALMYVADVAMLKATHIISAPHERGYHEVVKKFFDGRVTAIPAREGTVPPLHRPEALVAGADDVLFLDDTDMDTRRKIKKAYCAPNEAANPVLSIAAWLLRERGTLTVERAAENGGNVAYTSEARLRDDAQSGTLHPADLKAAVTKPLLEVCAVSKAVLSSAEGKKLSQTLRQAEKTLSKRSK

[10] = target: T4, Tyrosyl-tRNA synthetase, putative (Trypanosoma cruzi (strain CL Brener)); assay: Trypanosoma cruzi tyrosyl tRNA synthetase (TcYRS) SOP; type: functional; settings: 30 µM
[11] = target: Chromo domain-containing protein 1 (Saccharomyces cerevisiae (strain ATCC 204508 / S288c) (Baker's yeast)) (UniProt P32657); assay: ScCHD-1 Enzyme Inhibition Assay; type: functional; settings: 30 µM; further: in the data most compounds retested in dose-response had high values
Chromo domain-containing protein 1 (Saccharomyces cerevisiae (strain ATCC 204508 / S288c) (Baker's yeast)), sequence (P32657 whole entry, the tested form may be a part): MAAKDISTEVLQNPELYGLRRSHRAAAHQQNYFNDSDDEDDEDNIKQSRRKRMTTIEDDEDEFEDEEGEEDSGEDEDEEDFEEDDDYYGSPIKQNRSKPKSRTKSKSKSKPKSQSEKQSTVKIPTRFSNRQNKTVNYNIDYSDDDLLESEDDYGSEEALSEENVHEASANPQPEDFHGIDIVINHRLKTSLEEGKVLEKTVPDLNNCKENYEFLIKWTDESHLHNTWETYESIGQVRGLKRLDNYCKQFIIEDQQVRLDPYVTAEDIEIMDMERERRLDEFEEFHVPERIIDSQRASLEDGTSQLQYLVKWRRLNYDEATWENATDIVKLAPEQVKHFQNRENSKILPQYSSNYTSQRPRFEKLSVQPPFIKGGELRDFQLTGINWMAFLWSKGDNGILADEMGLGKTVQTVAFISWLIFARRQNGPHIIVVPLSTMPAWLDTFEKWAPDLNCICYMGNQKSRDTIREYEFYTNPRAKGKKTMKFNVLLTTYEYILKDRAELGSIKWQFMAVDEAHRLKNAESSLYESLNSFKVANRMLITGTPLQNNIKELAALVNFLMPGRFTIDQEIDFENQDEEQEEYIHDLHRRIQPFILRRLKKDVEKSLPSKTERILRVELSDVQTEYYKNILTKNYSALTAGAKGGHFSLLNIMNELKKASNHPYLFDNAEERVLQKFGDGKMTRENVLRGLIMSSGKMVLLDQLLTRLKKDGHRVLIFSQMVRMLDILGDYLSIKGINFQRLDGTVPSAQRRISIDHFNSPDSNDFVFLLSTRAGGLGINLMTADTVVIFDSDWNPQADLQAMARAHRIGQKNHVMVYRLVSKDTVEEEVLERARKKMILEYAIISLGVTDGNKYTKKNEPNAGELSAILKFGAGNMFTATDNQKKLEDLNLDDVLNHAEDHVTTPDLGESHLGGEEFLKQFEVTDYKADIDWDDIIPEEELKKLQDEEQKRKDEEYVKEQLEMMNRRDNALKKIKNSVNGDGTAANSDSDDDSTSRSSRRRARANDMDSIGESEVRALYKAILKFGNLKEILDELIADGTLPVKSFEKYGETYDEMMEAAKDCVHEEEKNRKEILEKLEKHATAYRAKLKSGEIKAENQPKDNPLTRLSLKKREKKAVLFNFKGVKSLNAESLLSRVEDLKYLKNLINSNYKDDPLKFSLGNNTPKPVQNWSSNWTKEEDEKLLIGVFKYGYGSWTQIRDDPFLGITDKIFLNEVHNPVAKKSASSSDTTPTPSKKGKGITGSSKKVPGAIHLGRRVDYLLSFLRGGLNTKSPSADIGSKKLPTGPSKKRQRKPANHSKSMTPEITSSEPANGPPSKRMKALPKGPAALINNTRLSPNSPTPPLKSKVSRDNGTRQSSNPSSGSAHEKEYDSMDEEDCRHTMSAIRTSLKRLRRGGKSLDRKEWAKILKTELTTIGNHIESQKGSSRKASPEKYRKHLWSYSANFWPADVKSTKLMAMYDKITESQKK

Protein translocase subunit SecA (Escherichia coli (strain K12)), sequence (P10408 whole entry): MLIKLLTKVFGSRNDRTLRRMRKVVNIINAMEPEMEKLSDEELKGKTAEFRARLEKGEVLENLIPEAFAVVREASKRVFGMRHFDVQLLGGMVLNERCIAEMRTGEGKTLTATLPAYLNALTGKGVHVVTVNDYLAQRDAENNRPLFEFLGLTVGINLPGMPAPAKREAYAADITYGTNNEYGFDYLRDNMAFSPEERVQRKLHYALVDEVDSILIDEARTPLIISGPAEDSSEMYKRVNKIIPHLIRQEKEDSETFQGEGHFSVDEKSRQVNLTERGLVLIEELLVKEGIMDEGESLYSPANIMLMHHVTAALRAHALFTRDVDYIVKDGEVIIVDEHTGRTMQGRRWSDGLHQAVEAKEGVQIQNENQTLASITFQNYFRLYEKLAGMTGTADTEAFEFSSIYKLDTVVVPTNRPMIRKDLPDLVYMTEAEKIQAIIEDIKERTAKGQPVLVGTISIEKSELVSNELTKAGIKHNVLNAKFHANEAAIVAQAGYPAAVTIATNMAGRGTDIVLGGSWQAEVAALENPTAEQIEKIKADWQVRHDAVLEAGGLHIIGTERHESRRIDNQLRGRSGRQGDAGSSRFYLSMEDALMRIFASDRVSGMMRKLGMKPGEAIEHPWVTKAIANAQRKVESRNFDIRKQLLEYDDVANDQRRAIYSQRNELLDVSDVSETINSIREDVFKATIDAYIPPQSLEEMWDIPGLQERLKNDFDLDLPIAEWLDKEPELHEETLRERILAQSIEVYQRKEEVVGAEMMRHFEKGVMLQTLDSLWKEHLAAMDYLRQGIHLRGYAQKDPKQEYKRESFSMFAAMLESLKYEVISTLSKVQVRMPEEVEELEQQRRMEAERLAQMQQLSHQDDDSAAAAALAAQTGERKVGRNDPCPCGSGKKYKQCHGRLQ

Row | SMILES | Percent Effect [1] [%] | Percent Effect [2] [%] | Percent Effect [3] [%] | Percent Effect [4] [%] | Percent Effect [5] [%] | Percent Effect [6] [%] | Percent Effect [7] [%] | Percent Effect [8] [%] | Percent Effect [9] [%] | Percent Effect [10] [%] | Percent Effect [11] [%]
1 | Cc1nc(C2CCCN2CC(=O)N(Cc2ccsc2)C2CC2)no1 (stereo unspecified) | -3.4 | -8.11 | -3.86 | 2.75 | 5.48 | -4.99 | 10.6 | 25.6 | 14.8 | 18.3 | -5.35
2 | CCc1nsc(NC2CCCn3nc(COC)nc32)n1 (stereo unspecified) | -4.32 | 13.3 | -5.77 | 21.4 | 4.77 | 16.7 | 9.94 | 7.13 | 3.83 | 13.6 | -6.59
3 | O=C(c1cc(F)ccc1F)C1CCN(C(=O)c2cccnc2O)CC1 | -5.29 | 7.79 | 3.43 | 13.6 | 2.06 | 0.21 | 3.8 | -28.1 | 1.91 | 9.41 | -12.7
4 | O=C(CN(Cc1ccccc1)CC1CCOCC1)NC(=O)NC1CC1 | -9.18 | 0 | 0.0982 | -1.54 | -4.96 | -4.39 | 3 | -3.5 | 1.04 | -3.7 | 1.29
5 | COCc1nc(C(=O)N2CCCC2c2ccccc2C)cs1 (stereo unspecified) | -2.11 | 3.8 | 3.68 | 5.3 | 0.513 | -4.09 | 13.2 | 16.4 | 9.38 | 22.8 | -22.3
6 | CSCCC1c2nc[nH]c2CCN1Cc1ccnc2ccccc12 (stereo unspecified) | -3.26 | 10.7 | -26.6 | 14.2 | 4.38 | 5.73 | 25.5 | 10.9 | 9.29 | 6.17 | -4.91
7 | Cc1nc(C)n(CC2CCCCN2CC(=O)Nc2nncs2)n1 (stereo unspecified) | -8.22 | 2.67 | -1.04 | 1.02 | -2.04 | 2.6 | 2.79 | -3.85 | 2.73 | 11.1 | -5.05
8 | O=C(COCC1CC1)N1CCCC(n2ccnc2)C1 (stereo unspecified) | -2.64 | 11.4 | 1.59 | -0.338 | -1.33 | 2.37 | 9.26 | 5.7 | 1.04 | 5.06 | -21.1
9 | Nc1nc2c(c(=O)[nH]1)CCN(C(=O)c1cccc3nccnc13)C2 | -2.43 | 10.4 | -11.5 | 9.88 | 2.46 | -12.4 | 20.6 | -5.63 | 4.3 | 8.64 | -0.6
10 | Cn1nc2c(cc1=O)CN(Cc1coc(-c3cccs3)n1)CC2 | 0.447 | 16.2 | -166 | 5.69 | 4.81 | 0.802 | -1.26 | -8.71 | -2.46 | 3.7 | -4.95
11 | Cc1n[nH]c(C)c1-c1cnc(CC2CCN(C)C2)cn1 (stereo unspecified) | -1.87 | 2.67 | 9.74 | 4.94 | 3.94 | -3.5 | 0.793 | -2.19 | 4.25 | 6.41 | -1.01
12 | O=C(Cc1ccsc1)NCC1OCCc2cn(CC3CC3)nc21 (stereo unspecified) | -2.34 | 7.79 | 4.36 | -0.104 | -3.06 | 4.52 | 9.92 | 10.1 | 8.47 | 8.97 | -0.722
13 | CC(C)(C)c1nnc(CN2CCN(CC(O)c3ccccc3)CC2)o1 (stereo unspecified) | -4.73 | 10.1 | -1.08 | 7.24 | 2.55 | 0 | -6.31 | 10.4 | 5.42 | 16.5 | -5.94
14 | CCn1c(N)nc2cc(C(=O)NCCc3ccccc3C)cnc21 | -2.81 | 13.7 | 9.51 | 3.5 | 5.09 | 15 | 22.7 | 20.2 | 5.38 | 17.5 | -12.1
15 | Cc1cc(NC(=O)NCc2ccccc2OC(F)F)n(C)n1 | 1.45 | 6.33 | 5.29 | -4.29 | -7.69 | 4.09 | 21.3 | 4.53 | 3.12 | 2.53 | -5.23
16 | O=C(O)[C@@H]1CN(C(=O)c2ccc3[nH]nnc3c2)C[C@H]1c1cccc(F)c1 | -4.68 | 11 | -5.72 | 8.16 | 6.94 | -3.99 | 12.6 | 3.52 | 4.17 | 8.64 | -2.47
